Consider 22 compounds from PubChem BioAssay AID651818 (Broad Institute, 2012).

Measured potencies and affinities stand elsewhere. Results filed as inconclusive are left out. Active and inactive are the calls of the source. No stated cut-off is given here; in the data, inconclusive means activity change below about -55%; inactive means above that.

The experiment in a line: intracellular Trypanosoma cruzi inhibitors in host cells – cell-based, plate reader, cherry-pick samples, set 3, dose response (AID 651818). The conditions noted are these: series mostly up to 10 µM; activity change, negative = inhibition: at the top concentration.
In the case of `Cc1noc(C)c1NC(=O)Nc1cccc2c1O[C@@H](CN(C)C(=O)NC1CCCCC1)[C@@H](C)CN([C@@H](C)CO)C2=O`, the “activity change, negative = inhibition” value is -25.2% (inactive). Then `CNC[C@H]1Oc2c(NS(=O)(=O)c3cccs3)cccc2C(=O)N([C@@H](C)CO)C[C@@H]1C`, with -3.22% (inactive); and `C[C@H](CO)N1C[C@H](C)[C@H](CN(C)S(C)(=O)=O)Oc2c(NS(=O)(=O)c3ccc(F)cc3)cccc2C1=O`, with 25.3% (inactive); and `CC(C)NC(=O)N(C)C[C@@H]1Oc2c(NS(=O)(=O)c3ccc(F)cc3)cccc2C(=O)N([C@H](C)CO)C[C@@H]1C`, with 20.4% (inactive).

`Cc1ccc(S(=O)(=O)Nc2cccc3c2O[C@H](CN(C)CC2CCCCC2)[C@@H](C)CN([C@H](C)CO)C3=O)cc1`: the “activity change, negative = inhibition” value was 30.9% (inactive).

Turning to `Cc1cc(C(=O)Nc2cccc3c2O[C@@H](CN(C)C(=O)Nc2ccccc2)[C@@H](C)CN([C@H](C)CO)C3=O)n(C)n1`, the “activity change, negative = inhibition” value was 4.05% (inactive). For `COc1ccc(S(=O)(=O)N(C)C[C@H]2Oc3c(NS(=O)(=O)c4ccc(F)cc4)cccc3C(=O)N([C@H](C)CO)C[C@H]2C)cc1`, the “activity change, negative = inhibition” value was -5.26% (inactive).

For `C[C@@H]1CN([C@@H](C)CO)C(=O)c2cccc(NS(C)(=O)=O)c2O[C@H]1CN(C)C(=O)NC1CCCCC1`, the “activity change, negative = inhibition” value was -0.449% (inactive).

In the case of `C[C@@H]1CN([C@H](C)CO)C(=O)c2cccc(NS(=O)(=O)c3cn(C)cn3)c2O[C@@H]1CN(C)CC1CCCCC1`, the “activity change, negative = inhibition” value is -17% (inactive).

With `C[C@H](CO)N1C[C@H](C)[C@H](CN(C)C(=O)NC2CCCCC2)Oc2c(NS(=O)(=O)c3ccc(F)cc3)cccc2C1=O`, the “activity change, negative = inhibition” value was -54.3% (inactive). Then `C[C@H]1CN([C@@H](C)CO)C(=O)c2cccc(NS(=O)(=O)c3cccs3)c2O[C@@H]1CN(C)C(=O)NC1CCCCC1`, with 29.2% (inactive). Consider `C[C@H](CO)N1C[C@H](C)[C@@H](CN(C)S(=O)(=O)c2ccc(Cl)cc2)Oc2c(NC(=O)c3cnccn3)cccc2C1=O`, for which the “activity change, negative = inhibition” value was -16.5% (inactive). The figure for `C[C@H](CO)N1C[C@H](C)[C@@H](CN(C)C(=O)Nc2ccc(C(F)(F)F)cc2)Oc2c(NS(=O)(=O)c3ccc(Cl)cc3)cccc2C1=O` is 11% (inactive); for `C[C@H](CO)N1C[C@H](C)[C@@H](CN(C)S(=O)(=O)c2ccc(Cl)cc2)Oc2c(NC(=O)C3CC3)cccc2C1=O` it is 20.4% (inactive). The figure for `CC(C)NC(=O)Nc1cccc2c1O[C@H](CN(C)Cc1ccc3c(c1)OCO3)[C@@H](C)CN([C@H](C)CO)C2=O` is -45.6% (inactive); for `Cc1noc(C)c1S(=O)(=O)Nc1cccc2c1O[C@@H](CN(C)CC1CC1)[C@@H](C)CN([C@H](C)CO)C2=O` it is -44.2% (inactive). Then `C[C@@H]1CN([C@@H](C)CO)C(=O)c2cccc(NC(=O)c3ccncc3)c2O[C@@H]1CN(C)C`, with -5.04% (inactive); and `C[C@@H]1CN([C@@H](C)CO)C(=O)c2cccc(NS(=O)(=O)c3cn(C)cn3)c2O[C@H]1CN(C)C(=O)Nc1ccc(F)cc1`, with -8.2% (inactive); and `Cc1noc(C)c1NC(=O)Nc1cccc2c1O[C@@H](CN(C)Cc1ccc(-c3ccccc3)cc1)[C@@H](C)CN([C@@H](C)CO)C2=O`, with 25.3% (inactive).

`C[C@H](CO)N1C[C@H](C)[C@H](CN(C)Cc2ccc3c(c2)OCO3)Oc2c(NC(=O)Nc3ccc(F)cc3)cccc2C1=O`: the “activity change, negative = inhibition” value was -43.3% (inactive). Turning to `C[C@@H]1CN([C@@H](C)CO)C(=O)c2cccc(NS(=O)(=O)c3cn(C)cn3)c2O[C@H]1CN(C)C(=O)Nc1ccc2c(c1)OCO2`, the “activity change, negative = inhibition” value was -29.3% (inactive). As for `Cc1noc(C)c1S(=O)(=O)N(C)C[C@@H]1Oc2c(NS(=O)(=O)c3cn(C)cn3)cccc2C(=O)N([C@H](C)CO)C[C@@H]1C`, the “activity change, negative = inhibition” value is -2.56% (inactive).
